The values that follow come from PubChem BioAssay AID2284385 (EPA ToxCast).

Where “and” joins values, the source holds several entries; their conditions need not be identical. Equal values may be shown once. Calls of active or inactive are those of the source. The calls were made as follows: active = hit-call score of the fitted dose curve at least 0.9, where 1 is the maximum; inactive = score below 0.9.

In this experiment the target is human Peroxisome proliferator-activated Receptor alpha (PPARa), PPARA (gene 5465) (UniProt Q07869). The experiment in a line: ERF_TW_NR_COA_hPPARA: Eurofins (ERF) Nuclear Receptor (NR) Functional Coactivator Assay for human Peroxisome proliferator-activated Receptor alpha (PPARa) Agonism & Antagonism, conducted at Taiwan lab site. The protocol: ERF_TW_NR_COA_hPPARA is a biochemical, single-readout assay that uses extracted gene-proteins in a cell-free assay. Measurements were taken 3 hours after chemical dosing in a 96-well plate. See PPARalpha Human NHR Functional Agonist Coactivator Assay, Panlabs.ERF_TW_NR_COA_hPPARA is an assay component calculated from the ERF_TW_NR_COA_hPPARA assay. It is designed to measure FRET using a type of binding reporter as detected by fluorescence intensity of GW7647 with fluorimetry technology.Data from the assay component ERF_TW_NR_COA_hPPARA was analyzed at the assay endpoint, ERF_TW_NR_COA_hPPARA, in the positive analysis fitting direction relative to DMSO as the negative control and baseline of activity. Using a type of binding reporter, gain-of-signal activity can be used to understand changes in binding as they relate to gene PPARA. To generalize the intended target to other relatable targets, this assay endpoint is annotated to the nuclear receptor intended target family, where the subfamily is non-steroidal.
human Peroxisome proliferator-activated Receptor alpha (PPARa), PPARA (gene 5465), sequence (Q07869 whole entry, looked up): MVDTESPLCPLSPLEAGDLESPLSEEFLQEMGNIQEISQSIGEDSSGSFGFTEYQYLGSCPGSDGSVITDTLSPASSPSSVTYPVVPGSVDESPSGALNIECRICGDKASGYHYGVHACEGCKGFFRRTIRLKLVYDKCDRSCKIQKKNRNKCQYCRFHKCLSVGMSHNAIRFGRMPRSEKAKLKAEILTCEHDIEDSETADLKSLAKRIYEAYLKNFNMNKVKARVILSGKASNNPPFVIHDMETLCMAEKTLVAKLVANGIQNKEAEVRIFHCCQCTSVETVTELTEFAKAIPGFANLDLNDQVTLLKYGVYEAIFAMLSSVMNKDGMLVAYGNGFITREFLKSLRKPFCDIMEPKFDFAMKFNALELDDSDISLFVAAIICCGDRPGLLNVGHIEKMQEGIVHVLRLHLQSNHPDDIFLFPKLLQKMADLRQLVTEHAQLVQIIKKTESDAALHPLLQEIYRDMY
Human recombinant peroxisome proliferators-activated receptor alpha (PPARA, PPARa, PPAR-alpha) hPPAR, NR1C1) receptors expressed in insect are used. Test compound and/or vehicle is incubated with the 2.5 nM receptors and binding buffer in modified kit buffer pH 7.4 for 3 hours at RT. Determination of the amount of complex formed is read microplate reader (excitation:337 nm, emission: 520/490 nm). Test compound-induced increase fluorescence by 50 percent or more (>/=50%) relative to the 1 uM GW7647 response indicates possible PPARa receptor agonist activity. Test compound-induced inhibition of 20 nM GW7647-induced fluorescence response by 50 percent or more (>/=50%) indicates receptor antagonist activity.
Take `O=S(=O)(O)C(F)(F)C(F)(F)C(F)(F)C(F)(F)C(F)(F)C(F)(F)C(F)(F)C(F)(F)F`: the call was inactive.
In general, AC50 refers to the concentration giving half of the maximal activity seen. On to `O=C(O)C(F)(F)OC(F)(F)C(F)(F)OC(F)(F)F`, for which the AC50 was 19.3 µM (active).
Still for that read-out and setting: the value for `O=C(O)C(F)(F)C(F)(F)C(F)(F)C(F)(F)C(F)(F)C(F)(F)C(F)(F)F` was 11.5 µM (active) and 17.1 µM (active).
For `O=C(O)C(F)(F)C(F)(F)C(F)(F)C(F)(F)C(F)(F)C(F)(F)F`, the AC50 was 50 µM (active).
`O=S(=O)(O)C(F)(F)C(F)(F)C(F)(F)C(F)(F)C(F)(F)C(F)(F)F`: the outcome was inactive.
